Data: PubChem BioAssay (Tox21)
Results filed as inconclusive are left out. A call without a number means that no potency is given here. Activity calls are given as the source filed them. Unless noted, calls follow the shape of the dose curve; as a rule, active = well fitted curve in the direction sought with a large enough effect in the repeat runs; inconclusive = weak or mixed curves; inactive = no such curve, though single readings can be large; an effect the other way counts as inactive or inconclusive.

Experiments:
[1] = qHTS assay to identify aromatase inhibitors - cell viability counter screen (AID 743084);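 also: cells stimulated with testosterone during compound exposure; nearly all actives have a fitted effect of over 55% in size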
[2] = target: Aryl hydrocarbon receptor (Homo sapiens) (UniProt P35869); test: qHTS assay to identify small molecule that activate the aryl hydrocarbon receptor (AhR) signaling pathway (AID 743085);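 also: HG2L7.5c1 human HepG2 liver cells with stably integrated DRE-driven firefly reporter; series mostly up to about 70 µM; nearly all actives have a fitted effect of over 15% in size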
Method in brief: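 Reporter assay in engineered HepG2 line HG2L7.5c1, whose plasmid carries twenty dioxin responsive elements upstream of firefly luciferase. Treatment lasted 24 h at 37C; ONE-Glo luminescence gauged induction.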

[3] = qHTS assay to identify small molecule that activate the aryl hydrocarbon receptor (AhR) signaling pathway - cell viability counter screen (AID 743086);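 also: HepG2 liver cells carrying the AhR DRE luciferase reporter; series mostly up to about 70 µM; nearly all actives have a fitted effect of over 45% in size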
Method in brief: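 HepG2-AhR-luc (HG2L7.5c1) cells, 4000/well, were preincubated 5 h at 37C, exposed to compound in qHTS format for 24 hr at 37C, then given CellTiter-Fluor for 30 min; viability was read as fluorescence in the reporter wells.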

[4] = target: Peroxisome proliferator-activated receptor gamma (Homo sapiens) (UniProt P37231); test: qHTS assay to identify small molecule agonists of the peroxisome proliferator-activated receptor gamma (PPARg) signaling pathway (AID 743094; active = well fitted activation curve with a large enough effect in the signal ratio in the repeat runs, not every such curve was filed as active; the % refers to the signal ratio; also: potency is read from the fitted curve at half-maximal effect)
Method in brief: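 HEK293H PPARg-bla cells, 5 h settle at 37C/5% CO2; compound (DMSO) 17 h, 37C; B/G FRET substrate 1 h RT; fluorescence intensity read-out. qHTS format.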

[5] = target: Peroxisome proliferator-activated receptor gamma (Homo sapiens) (UniProt P37231); test: qHTS assay to identify small molecule antagonists of the peroxisome proliferator-activated receptor gamma (PPARg) signaling pathway (AID 743191; calls by dose curve; also: series mostly up to about 63 µM; nearly all actives have a fitted effect of over 30% in size)
Method in brief: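 GeneBLAzer PPARg UAS-bla HEK293H cells carrying a UAS-driven beta-lactamase reporter were plated at 3000 cells/well, preincubated 5 h at 37C, then given compound for 17 h at 37C; LiveBLAzer B/G FRET substrate was read after 1 h at room temperature.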

[6] = qHTS assay to identify small molecule antagonists of the peroxisome proliferator-activated receptor gamma (PPARg) signaling pathway - cell viability counter screen (AID 743194); also: nearly all actives have a fitted effect of over 55% in size
Method in brief: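 PPARg-UAS-bla HEK293H cells were plated, rested 5 h at 37 C, then treated with compounds plus rosiglitazone (50 nM final) for 17 h at 37 C; viability was then read by CellTiter-Glo luminescence after 30 min at room temperature.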

[7] = qHTS assay for small molecule agonists of the antioxidant response element (ARE) signaling pathway (AID 743202; active = well fitted activation curve with a large enough effect in the signal ratio in the repeat runs, not every such curve was filed as active; the % refers to the signal ratio)
Method in brief: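 Following a 16 h, 37 C exposure of reporter HepG2 cells (ARE-driven beta-lactamase, 2,000 cells/well) to compounds, FRET substrate was applied for 2 h at room temperature and fluorescence intensity recorded.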

[8] = qHTS assay for small molecule agonists of the antioxidant response element (ARE) signaling pathway - cell viability counter screen (AID 743203; calls by dose curve; also: nearly all actives have a fitted effect of over 55% in size)
Method in brief: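 Luminescence read-out (CellTiter-Glo, 30 min at room temperature) measured cell viability in the same wells as the ARE beta-lactamase reporter. HepG2 ARE-bla cells were treated with compounds for 16 hrs at 37C/5% CO2.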

[9] = qHTS assay for small molecule activators of the heat shock response signaling pathway - cell viability counter screen (AID 743209); also: nearly all actives have a fitted effect of over 50% in size
Method in brief: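 HSE-bla HeLa; 1500 cells/well; overnight 37 C, 5% CO2; compound 5 h 37 C; LiveBLAzer B/G substrate 2.5 h RT; CellTiter-Glo 30 min RT; luminescence.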

[10] = qHTS assay for small molecule activators of the heat shock response signaling pathway (AID 743210; active = well fitted activation curve with a large enough effect in the signal ratio in the repeat runs, with a control signal flat, not every such curve was filed as active; the % refers to the signal ratio; also: series mostly up to about 63 µM)
Method in brief: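 Heat shock element–beta-lactamase HeLa reporter cells; qHTS with compounds for 5 h at 37 C; detection by FRET substrate fluorescence after 2.5 h at RT.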

[11] = qHTS assay to identify small molecule agonists of the peroxisome proliferator-activated receptor delta (PPARd) signaling pathway - cell viability counter screen (AID 743211); also: nearly all actives have a fitted effect of over 55% in size
Method in brief: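 Multiplexed format: after the 2 h room-temperature LiveBLAzer B/G FRET step, CellTiter-Glo was added to the same wells. Luminescence after 30 min gave cell viability; compound exposure was 17 h at 37C.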

[12] = qHTS assay to identify small molecule antagonists of the peroxisome proliferator-activated receptor delta (PPARd) signaling pathway - cell viability counter screen (AID 743213); also: nearly all actives have a fitted effect of over 50% in size
Method in brief: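 PPARd-bla HEK293H cells (3000/well) got compound plus 300 nM L165041 agonist for 17 h at 37 C. Viability in the same wells came from CellTiter-Glo luminescence after 30 min at room temperature.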

[13] = target: Peroxisome proliferator-activated receptor delta (Homo sapiens) (UniProt Q03181); test: qHTS assay to identify small molecule antagonists of the peroxisome proliferator-activated receptor delta (PPARd) signaling pathway (AID 743215; active = well fitted inhibition curve with a large enough effect in the signal ratio in the repeat runs, not every such curve was filed as active; the % refers to the signal ratio;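 also: cells stimulated with agonist L165041 at 300 nM final during compound exposure; series mostly up to about 62 µM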)
Method in brief: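 HEK293H GeneBLAzer PPARd UAS-bla reporter cells; cpd + L165041 300 nM final, 17 h 37 C; LiveBLAzer B/G FRET substrate 2 h RT; fluorescence intensity read-out. Antagonist mode.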

[14] = target: Bile acid receptor (Homo sapiens) (UniProt Q96RI1); test: qHTS assay to identify small molecule antagonists of the farnesoid-X-receptor (FXR) signaling pathway (AID 743217; active = well fitted inhibition curve with a large enough effect in the signal ratio in the repeat runs, not every such curve was filed as active; the % refers to the signal ratio)
Method in brief: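 Read-out: beta-lactamase FRET fluorescence (LiveBLAzer B/G substrate, 2 h, room temperature) in GeneBLAzer FXR-UAS-bla HEK 293T cells. Compounds were co-dosed with 50 uM chenodeoxycholic acid (final) and incubated 16 h at 37 °C.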

[15] = qHTS assay to identify small molecule agonists of the farnesoid-X-receptor (FXR) signaling pathway - cell viability counter screen (AID 743218); also: nearly all actives have a fitted effect of over 45% in size
Method in brief: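 Luminescence from CellTiter-Glo, read after 30 min at RT, reports viability of GeneBLAzer FXR-UAS-bla HEK 293T cells treated 16 h with compounds in the wells used for the beta-lactamase reporter.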

[16] = target: Bile acid receptor (Homo sapiens) (UniProt Q96RI1); test: qHTS assay to identify small molecule agonists of the farnesoid-X-receptor (FXR) signaling pathway (AID 743220; active = well fitted activation curve with a large enough effect in the signal ratio in the repeat runs, not every such curve was filed as active; the % refers to the signal ratio)
Method in brief: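 FXR-UAS-bla HEK 293T cells carrying a UAS-driven beta-lactamase reporter were plated for 5 h at 37C/5% CO2, then exposed to DMSO-dissolved Tox21 10K compounds for 16 h at 37C. A LiveBLAzer B/G FRET substrate was loaded for 2 h at room temperature before fluorescence reading.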

[17] = qHTS assay to identify small molecule antagonists of the farnesoid-X-receptor (FXR) signaling pathway - cell viability counter screen (AID 743221; active = well fitted cell-killing curve with a large enough effect in the repeat runs, not every such curve was filed as active; also: nearly all actives have a fitted effect of over 50% in size)
Method in brief: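 CellTiter-Glo, 30 min RT, luminescence; same wells as the LiveBLAzer FRET read. Cells: FXR-UAS-bla HEK 293T. Treatment: compound with chenodeoxycholic acid 50 uM final, 16 h at 37 C.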

[18] = target: Vitamin D3 receptor (Homo sapiens) (UniProt P11473); test: qHTS assay to identify small molecule agonists of the vitamin D receptor (VDR) signaling pathway (AID 743222; calls by dose curve)
Method in brief: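 Beta-lactamase reporter readout (LiveBLAzer B/G FRET, 2 h RT) in VDR-bla cells after 16 h compound treatment at 37C, 5% CO2; cells pre-incubated 4 h before pin transfer of DMSO solutions.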

[19] = target: Peroxisome proliferator-activated receptor delta (Homo sapiens) (UniProt Q03181); test: qHTS assay to identify small molecule agonists of the peroxisome proliferator-activated receptor delta (PPARd) signaling pathway (AID 743212; calls by dose curve)
Method in brief: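 Beta-lactamase reporter read by fluorescence (LiveBLAzer B/G FRET, 2 h, room temperature). Test agents, in DMSO, incubated at 37 C with PPARd-bla HEK293H cells.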

[20] = target: Vitamin D3 receptor (Homo sapiens) (UniProt P11473); test: qHTS assay to identify small molecule antagonists of the vitamin D receptor (VDR) signaling pathway (AID 743223; active = well fitted inhibition curve with a large enough effect in the signal ratio in the repeat runs, not every such curve was filed as active; the % refers to the signal ratio)
Method in brief: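 After VDR-bla cells are plated and left 4 h at 37C, DMSO-dissolved compounds and 3 nM (final) calcitriol agonist are added. Incubation continues 16 h at 37C; FRET beta-lactamase substrate then develops 2 h at room temperature.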

Chain of Bile acid receptor (Homo sapiens) (Q96RI1 whole entry, looked up): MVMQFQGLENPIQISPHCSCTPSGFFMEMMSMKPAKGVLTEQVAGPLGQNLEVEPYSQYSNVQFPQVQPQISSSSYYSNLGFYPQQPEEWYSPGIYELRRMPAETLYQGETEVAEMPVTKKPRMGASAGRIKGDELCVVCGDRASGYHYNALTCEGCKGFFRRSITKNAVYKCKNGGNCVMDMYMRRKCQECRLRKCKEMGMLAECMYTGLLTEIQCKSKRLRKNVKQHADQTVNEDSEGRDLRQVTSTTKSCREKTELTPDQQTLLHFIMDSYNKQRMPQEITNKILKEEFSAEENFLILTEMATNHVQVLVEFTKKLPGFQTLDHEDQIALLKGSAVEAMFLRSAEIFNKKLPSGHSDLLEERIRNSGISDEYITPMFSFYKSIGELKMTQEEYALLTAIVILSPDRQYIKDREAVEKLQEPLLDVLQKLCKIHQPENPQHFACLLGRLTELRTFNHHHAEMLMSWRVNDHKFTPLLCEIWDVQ
Chain of Vitamin D3 receptor (Homo sapiens) (P11473 whole entry, looked up): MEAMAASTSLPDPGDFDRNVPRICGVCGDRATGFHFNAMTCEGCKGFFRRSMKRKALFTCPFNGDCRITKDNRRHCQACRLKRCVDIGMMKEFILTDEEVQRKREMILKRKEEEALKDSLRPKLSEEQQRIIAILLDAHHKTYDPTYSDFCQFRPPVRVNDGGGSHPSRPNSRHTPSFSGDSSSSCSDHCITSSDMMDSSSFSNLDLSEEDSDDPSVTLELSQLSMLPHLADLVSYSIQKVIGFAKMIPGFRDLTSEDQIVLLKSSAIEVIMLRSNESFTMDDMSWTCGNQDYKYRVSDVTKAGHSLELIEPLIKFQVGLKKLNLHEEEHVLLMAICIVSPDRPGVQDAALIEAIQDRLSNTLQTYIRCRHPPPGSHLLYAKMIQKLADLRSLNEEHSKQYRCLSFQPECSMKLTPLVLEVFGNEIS
Chain of Peroxisome proliferator-activated receptor delta (Homo sapiens) (Q03181 whole entry, looked up): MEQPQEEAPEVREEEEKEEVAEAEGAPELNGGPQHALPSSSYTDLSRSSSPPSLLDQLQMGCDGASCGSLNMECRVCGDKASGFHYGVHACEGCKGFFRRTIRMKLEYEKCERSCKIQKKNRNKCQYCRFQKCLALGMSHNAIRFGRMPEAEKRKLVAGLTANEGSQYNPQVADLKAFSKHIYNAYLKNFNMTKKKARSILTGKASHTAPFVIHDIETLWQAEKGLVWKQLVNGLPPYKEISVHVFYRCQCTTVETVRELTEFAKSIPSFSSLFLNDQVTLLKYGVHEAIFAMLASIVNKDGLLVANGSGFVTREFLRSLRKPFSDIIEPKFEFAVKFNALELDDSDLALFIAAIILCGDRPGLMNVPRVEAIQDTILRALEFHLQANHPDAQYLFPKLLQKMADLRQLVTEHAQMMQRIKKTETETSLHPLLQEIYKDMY
Chain of Aryl hydrocarbon receptor (Homo sapiens) (P35869 whole entry, looked up): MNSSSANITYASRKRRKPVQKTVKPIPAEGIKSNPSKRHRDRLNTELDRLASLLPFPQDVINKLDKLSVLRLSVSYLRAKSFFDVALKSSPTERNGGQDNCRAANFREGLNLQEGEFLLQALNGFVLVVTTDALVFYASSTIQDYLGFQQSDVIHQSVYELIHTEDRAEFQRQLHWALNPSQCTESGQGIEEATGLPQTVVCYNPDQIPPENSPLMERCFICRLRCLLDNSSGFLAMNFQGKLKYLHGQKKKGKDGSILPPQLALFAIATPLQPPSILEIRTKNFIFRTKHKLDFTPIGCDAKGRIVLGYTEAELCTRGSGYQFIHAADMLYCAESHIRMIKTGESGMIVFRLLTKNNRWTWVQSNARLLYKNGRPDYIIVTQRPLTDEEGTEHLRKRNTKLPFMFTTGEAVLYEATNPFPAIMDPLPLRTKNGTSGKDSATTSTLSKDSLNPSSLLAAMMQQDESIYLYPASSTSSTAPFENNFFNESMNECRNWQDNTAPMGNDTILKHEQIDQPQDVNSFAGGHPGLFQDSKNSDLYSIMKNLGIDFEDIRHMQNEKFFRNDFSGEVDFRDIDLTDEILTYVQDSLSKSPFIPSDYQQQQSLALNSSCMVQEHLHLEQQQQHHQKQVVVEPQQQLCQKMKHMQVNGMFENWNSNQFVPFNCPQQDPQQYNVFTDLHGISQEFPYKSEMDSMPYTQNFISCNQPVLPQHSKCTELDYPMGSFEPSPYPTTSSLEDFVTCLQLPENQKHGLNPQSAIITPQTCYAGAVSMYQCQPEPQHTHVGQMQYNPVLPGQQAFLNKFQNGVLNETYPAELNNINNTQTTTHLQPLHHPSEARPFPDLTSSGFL
Chain of Peroxisome proliferator-activated receptor gamma (Homo sapiens) (P37231 whole entry, looked up): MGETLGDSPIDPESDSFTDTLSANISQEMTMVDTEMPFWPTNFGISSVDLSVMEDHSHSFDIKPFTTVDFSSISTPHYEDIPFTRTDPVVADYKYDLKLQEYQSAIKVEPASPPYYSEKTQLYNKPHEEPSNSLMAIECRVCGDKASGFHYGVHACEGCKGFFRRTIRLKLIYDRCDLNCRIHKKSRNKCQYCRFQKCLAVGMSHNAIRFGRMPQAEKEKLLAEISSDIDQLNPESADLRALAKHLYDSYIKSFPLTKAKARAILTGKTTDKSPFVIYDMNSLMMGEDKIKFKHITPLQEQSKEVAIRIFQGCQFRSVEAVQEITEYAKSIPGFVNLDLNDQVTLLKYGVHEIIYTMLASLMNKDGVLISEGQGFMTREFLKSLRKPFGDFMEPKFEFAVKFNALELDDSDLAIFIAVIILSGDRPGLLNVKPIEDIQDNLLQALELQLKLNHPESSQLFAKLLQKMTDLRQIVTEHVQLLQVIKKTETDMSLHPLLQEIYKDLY

Compound	Potency [1]	Potency [2]	outcome [3]	Potency [4]	Potency [5]	Potency [6]	Potency [7]	Potency [8]	outcome [9]	Potency [10]	Potency [11]	Potency [12]	outcome [13]	outcome [14]	Potency [15]	outcome [16]	outcome [17]	outcome [18]	outcome [19]	outcome [20]
COc1cc(C)ccc1C(C)C	inactive	inactive	inactive	inactive	inactive	inactive	inactive	inactive	inactive	inactive	inactive	inactive	inactive	inactive	inactive	inactive	inactive	inactive		
CN(C)CCOc1ccccc1Cc1ccccc1	inactive	inactive	inactive	inactive	inactive	inactive	inactive	inactive	inactive	inactive	inactive	inactive	inactive		inactive			inactive	inactive	inactive
CS(=O)(=O)c1ccc([C@@H](O)[C@@H](CF)NC(=O)C(Cl)Cl)cc1	inactive	inactive	inactive	inactive	inactive	inactive	inactive	inactive	inactive	inactive	inactive	inactive	inactive	inactive	inactive	inactive	inactive		inactive	
COC(C)CCO (stereo not given)	inactive	inactive	inactive	inactive	inactive	inactive	inactive	inactive	inactive	inactive	inactive	inactive			inactive		inactive	inactive		inactive
O=Cc1ccc(F)c(Br)c1	inactive	inactive	inactive	inactive	inactive	inactive	inactive	inactive	inactive	inactive			inactive		inactive		inactive	inactive		inactive
CC1(C)C(=O)N(Cl)C(=O)N1Br	inactive	inactive	inactive	inactive	inactive	inactive		inactive	inactive	inactive	inactive	inactive		inactive	inactive	inactive			inactive	
Cc1ccc([N+](=O)[O-])c(N)c1	inactive	inactive	inactive	inactive	inactive	inactive		inactive	inactive	inactive	inactive	inactive	inactive		inactive		inactive		inactive	inactive
Clc1cccc(-c2cc(Cl)cc(Cl)c2)c1	inactive	inactive	inactive	inactive	inactive	inactive	inactive	inactive	inactive		inactive	inactive					inactive	inactive		
CC(C)(CO)[C@@H](O)C(=O)NCCC(=O)O	inactive	inactive	inactive	inactive	inactive	inactive		inactive	inactive	inactive	inactive		inactive		inactive			inactive	inactive	inactive
COc1cc(Cl)ccc1Cl	inactive	inactive	inactive	inactive	inactive	inactive	inactive	inactive	inactive	inactive			inactive		inactive		inactive		inactive	inactive
CC(C)(C)c1cccc(O)c1	inactive	inactive	inactive	inactive	inactive	inactive		inactive	inactive		inactive		inactive		inactive		inactive		inactive	inactive
O=C(O)c1cccc(Cl)c1Cl	inactive	inactive	inactive	inactive	inactive	inactive	inactive	inactive	inactive	inactive			inactive		inactive		inactive	inactive		
C=CCCC=C	inactive	inactive	inactive	inactive	inactive	inactive	inactive	inactive	inactive				inactive	inactive	inactive	inactive	inactive		inactive	
CCN(CC)CCNC(=O)COc1ccc(Cl)cc1	inactive	inactive	inactive	inactive	inactive	inactive	inactive	inactive	inactive	inactive	inactive	inactive	inactive		inactive		inactive		inactive	
Cc1c(-c2ccccc2)oc2c(C(=O)OCCN3CCCCC3)cccc2c1=O	inactive	inactive	inactive	inactive	inactive	inactive	inactive	inactive	inactive	inactive	inactive		inactive		inactive			inactive	inactive	inactive
O=S(=O)(O)C(F)(F)F	inactive	inactive	inactive	inactive	inactive	inactive		inactive	inactive	inactive			inactive		inactive		inactive	inactive		
C[C@@H]1CN(c2c(F)c(F)c3c(=O)c(C(=O)O)cn(C4CC4)c3c2F)C[C@H](C)N1	inactive	inactive	inactive	inactive	inactive	inactive		inactive	inactive	inactive	inactive	inactive	inactive		inactive	inactive	inactive		inactive	inactive
CCCNC(C)(C)COC(=O)c1ccccc1	inactive	inactive	inactive	0.338 µM (active)	inactive	inactive		inactive	inactive	inactive	inactive	inactive	inactive		inactive		inactive	inactive	inactive	inactive
